This note sets out measurements from PubChem BioAssay (NCATS).

Records with an inconclusive call do not appear. Where a call stands in place of a potency, no number is given. Active and inactive are the calls of the source. The call rests on the fitted dose curve; in most records, active means well fitted cell-killing curve with a large enough effect; inconclusive means small, poorly fitted or top-dose-only effect, or effect the other way; inactive means flat fitted curve, though single readings scatter.

The test system of the test is JEG-3. Nature of the test: Primary qHTS to identify gynecologic anti-cancer compounds using libraries of approved drugs and bioactive compounds (AID 1345084). Further: nearly all actives have a fitted effect of over 55% in size. To be noted: Gynecologic cancer cell panel viability, ATPlite luminescence, 48 h; series mostly up to 57.5 µM. In short, it runs like this: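 Cells, 1,000 per well, were allowed to settle for 16 h at 37 C before compound addition. Five concentrations were tested for 48 h, and viability was read by ATPlite luminescence after 15 min at room temperature.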
In general terms: qHTS replaces the single test concentration by a dilution series.
Regarding `Nc1nc2c(ncn2C2OC3COP(=O)(O)OC3C2O)c(=O)[nH]1` (stereo not drawn), the Potency entry is “inactive”.

In the case of `CC(F)(F)CN1CCOc2c(nn(-c3ccccc3Cl)c2-c2ccc(Cl)cc2)C1=O`, the Potency entry is “inactive”.

For the compound `CN[C@@H]1[C@H](O[C@H]2[C@H](O[C@@H]3[C@@H](O)[C@H](O)[C@@H](N=C(N)N)[C@H](O)[C@H]3N=C(N)N)O[C@@H](C)[C@]2(O)CO)O[C@@H](CO)[C@H](O)[C@H]1O`, the Potency result was “inactive”.
